For 18 compounds, GFP response, % of DMSO results are on record in PubChem BioAssay.

Molecules are shown by their SMILES.

One assay is described as follows: modulators of CIT2-GFP expression in yeast, confirmation, S. cerevisiae, GFP fusion, cherry picks, mother/daughter gates (AID 2274). The conditions noted are these: S. cerevisiae CIT2-GFP strain, flow cytometry, 3 h; measured here: daughter cell gate; at 10 µM; stronger effect = higher value.
`O=C1c2ccccc2-c2onc3ccc(Oc4ccccc4)c1c23` returned a GFP response, % of DMSO of 94.8%.

As for `CCOc1nnc(C)c2c(C)n(-c3cccc(OC)c3)nc12`, the GFP response, % of DMSO is 105%.

`O=C(C#Cc1ccccc1)c1cccc([N+](=O)[O-])c1` had a GFP response, % of DMSO of 110%.

`COC(=O)c1ccc2nc(Nc3nc4c(F)cc(F)cc4s3)sc2c1`: the GFP response, % of DMSO was found to be 98.4%.

For the compound `O=C(C#Cc1cccc([N+](=O)[O-])c1)c1ccccc1`, the GFP response, % of DMSO came to 104%.

Compound `COC(=O)n1c(=S)oc2cc(Cl)ccc21` returned a GFP response, % of DMSO of 98.3%.

For `O=C(/C=C/c1ccc(Cl)c([N+](=O)[O-])c1)c1cccnc1`, the GFP response, % of DMSO is 102%.

`COCCN1C(=O)/C(=C/c2ccc(N3CCCC3)cc2C)SC1=S`: the GFP response, % of DMSO stood at 112%.

On to `N=c1c(C(=O)NCc2ccco2)cc2c(=O)n3ccccc3nc2n1CCc1ccccc1`, for which the GFP response, % of DMSO was determined as 95.4%.

`COc1cccc2sc(Nc3nc(-c4ccccn4)cs3)nc12` gave a GFP response, % of DMSO of 99.7%.

`Oc1ccc2ccccc2c1/C=N/Nc1nnc(-c2ncc[nH]2)c2ccccc12` had a GFP response, % of DMSO of 114%.

`CN(C)c1ccc(/C=C/C(=O)c2cccc(Br)c2)cc1` registered a GFP response, % of DMSO of 97.4%.

Turning to `CN(c1ccccc1)c1ccc(/C=c2\s/c(=C(/C#N)C(=O)C(C)(C)C)n(Cc3ccco3)c2=O)cc1`, the GFP response, % of DMSO worked out at 229%.

Compound `CS(=O)(=O)N1N=C(c2ccccc2)CC1c1ccc2c(c1)OCO2` (stereo unspecified) had a GFP response, % of DMSO of 437%.

In the case of `CCOC(=O)N1CCN(C(=O)CCc2ccc(S(=O)(=O)NCCc3ccccc3)cc2)CC1`, the GFP response, % of DMSO came to 101%.

Compound `CC(C)(C)c1ccc(C(=O)CC(Sc2ccc(Cl)cc2)C(=O)O)cc1` (stereo unspecified) registered a GFP response, % of DMSO of 79.4%.

The compound `Cc1cc(C)c(C(=O)Cn2cnc3cc([N+](=O)[O-])ccc3c2=O)cc1C` gave a GFP response, % of DMSO of 97.6%.

`CC(C)(C)C(=O)/C=c1\s/c(=C\c2ccc(-c3ccc([N+](=O)[O-])cc3)o2)c(=O)n1CC(=O)NC(N)=O` returned a GFP response, % of DMSO of 100%.

The assay is the same for the next values; noted with them: S. cerevisiae CIT2-GFP strain, flow cytometry, 3 h; measured here: mother cell gate; at 10 µM; stronger effect = higher value.
`O=C1c2ccccc2-c2onc3ccc(Oc4ccccc4)c1c23`: the GFP response, % of DMSO was determined as 94.4%.

On to `CCOc1nnc(C)c2c(C)n(-c3cccc(OC)c3)nc12`, for which the GFP response, % of DMSO is 109%.

Compound `O=C(C#Cc1ccccc1)c1cccc([N+](=O)[O-])c1` returned a GFP response, % of DMSO of 97.3%.

Take `COC(=O)c1ccc2nc(Nc3nc4c(F)cc(F)cc4s3)sc2c1`: the GFP response, % of DMSO stood at 98.7%.

The compound `O=C(C#Cc1cccc([N+](=O)[O-])c1)c1ccccc1` registered a GFP response, % of DMSO of 91%.

Turning to `COC(=O)n1c(=S)oc2cc(Cl)ccc21`, the GFP response, % of DMSO was 100%.

For `O=C(/C=C/c1ccc(Cl)c([N+](=O)[O-])c1)c1cccnc1`, the GFP response, % of DMSO came out at 72.8%.

`COCCN1C(=O)/C(=C/c2ccc(N3CCCC3)cc2C)SC1=S` registered a GFP response, % of DMSO of 112%.

As for `N=c1c(C(=O)NCc2ccco2)cc2c(=O)n3ccccc3nc2n1CCc1ccccc1`, the GFP response, % of DMSO stood at 91.4%.

`COc1cccc2sc(Nc3nc(-c4ccccn4)cs3)nc12` came in with a GFP response, % of DMSO of 88%.

On to `Oc1ccc2ccccc2c1/C=N/Nc1nnc(-c2ncc[nH]2)c2ccccc12`, for which the GFP response, % of DMSO stood at 205%.

As for `CN(C)c1ccc(/C=C/C(=O)c2cccc(Br)c2)cc1`, the GFP response, % of DMSO was found to be 98.1%.

For the compound `CN(c1ccccc1)c1ccc(/C=c2\s/c(=C(/C#N)C(=O)C(C)(C)C)n(Cc3ccco3)c2=O)cc1`, the GFP response, % of DMSO was determined as 230%.

For `CS(=O)(=O)N1N=C(c2ccccc2)CC1c1ccc2c(c1)OCO2` (stereo unspecified), the GFP response, % of DMSO was found to be 413%.

As to `CCOC(=O)N1CCN(C(=O)CCc2ccc(S(=O)(=O)NCCc3ccccc3)cc2)CC1`, the GFP response, % of DMSO worked out at 100%.

Regarding `CC(C)(C)c1ccc(C(=O)CC(Sc2ccc(Cl)cc2)C(=O)O)cc1` (stereo unspecified), the GFP response, % of DMSO was 77.8%.

`Cc1cc(C)c(C(=O)Cn2cnc3cc([N+](=O)[O-])ccc3c2=O)cc1C` gave a GFP response, % of DMSO of 98.2%.

Turning to `CC(C)(C)C(=O)/C=c1\s/c(=C\c2ccc(-c3ccc([N+](=O)[O-])cc3)o2)c(=O)n1CC(=O)NC(N)=O`, the GFP response, % of DMSO is 98.7%.
